Screen size: about 310,000 compounds; about 2,200 (0.71%) showed an effect of 50% or more. Effects have a minus sign here. The sample as a whole holds a higher share of strong results than the screen did.
The compounds below were run against human ether-à-go-go-related gene (hERG) potassium channel (human, UniProt Q12809) (assay: primary screen, population patch clamp on CHO cells stably expressing hERG; higher = less effect of the substance).
human ether-à-go-go-related gene (hERG) potassium channel, sequence (Q12809 whole entry, looked up): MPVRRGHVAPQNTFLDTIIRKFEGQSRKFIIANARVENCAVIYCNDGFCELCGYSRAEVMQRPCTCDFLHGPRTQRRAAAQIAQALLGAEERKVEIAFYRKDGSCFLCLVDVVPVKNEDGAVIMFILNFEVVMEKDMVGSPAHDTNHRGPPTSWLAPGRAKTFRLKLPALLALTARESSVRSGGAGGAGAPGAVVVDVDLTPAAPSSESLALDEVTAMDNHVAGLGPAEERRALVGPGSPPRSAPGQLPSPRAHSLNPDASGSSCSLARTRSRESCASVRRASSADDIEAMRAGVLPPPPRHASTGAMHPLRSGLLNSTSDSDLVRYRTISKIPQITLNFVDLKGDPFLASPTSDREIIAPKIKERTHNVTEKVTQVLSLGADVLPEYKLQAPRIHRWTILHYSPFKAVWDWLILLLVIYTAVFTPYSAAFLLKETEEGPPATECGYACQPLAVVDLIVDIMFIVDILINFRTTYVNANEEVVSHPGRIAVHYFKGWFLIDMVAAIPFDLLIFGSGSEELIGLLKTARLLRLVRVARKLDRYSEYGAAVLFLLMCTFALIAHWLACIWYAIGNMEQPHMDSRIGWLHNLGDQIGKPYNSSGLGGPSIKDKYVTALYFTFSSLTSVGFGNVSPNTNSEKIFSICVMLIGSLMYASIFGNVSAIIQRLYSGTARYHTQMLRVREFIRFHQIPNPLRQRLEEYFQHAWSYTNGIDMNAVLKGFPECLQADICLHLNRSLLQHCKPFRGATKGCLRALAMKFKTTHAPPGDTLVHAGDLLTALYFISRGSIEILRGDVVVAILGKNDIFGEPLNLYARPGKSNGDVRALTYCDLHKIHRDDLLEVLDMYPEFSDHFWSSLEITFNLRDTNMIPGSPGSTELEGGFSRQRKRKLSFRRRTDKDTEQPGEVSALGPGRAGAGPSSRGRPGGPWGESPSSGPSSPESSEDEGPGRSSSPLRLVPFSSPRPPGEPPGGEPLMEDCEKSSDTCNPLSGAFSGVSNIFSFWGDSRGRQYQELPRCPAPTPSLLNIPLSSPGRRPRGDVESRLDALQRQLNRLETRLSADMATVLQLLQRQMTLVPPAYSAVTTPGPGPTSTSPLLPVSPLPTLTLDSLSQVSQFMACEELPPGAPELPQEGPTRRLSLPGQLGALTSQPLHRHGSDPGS

Compound | hERG current change (%, negative = inhibition) at 1uM [%]
COc1ccc(CNC(=O)C2CSC(=O)C2)cc1 (centres unmarked) | 8.88
COc1ccc(CC(=O)OCC(=O)N2CCCc3ccccc32)cc1 | 7.67
CCOC(=O)c1c(CN2CCN(C)CC2)n(C)c2cc(Br)c(OC)cc12 | -12.4
CCCCCn1c(CN2CCN(Cc3ccccc3)CC2)nc2c1c(=O)n(C)c(=O)n2C | -57.9
COc1cccc(Cn2c(-c3cccs3)noc2=O)c1 | -8.06
O=C(CN1CCCc2ccccc21)NCc1ccc2c(c1)OCO2 | 9.15
CCN(CC)S(=O)(=O)c1ccc(C)c(NC(=O)CN2CCN(C)CC2)c1.O=C(O)C(=O)O | 6
CC(=O)N1CCN(C(=O)c2ccc(-c3cccc(C(F)(F)F)c3)o2)CC1 | -19.2
Cc1ccc(S(=O)(=O)N(CC(O)CN2C(=O)NC(C)(C)C2=O)c2ccccc2)cc1 (centres unmarked) | -28.4
CCOC(=O)C1(Cc2ccccc2)CCCN(CCCn2cccn2)C1 (centres unmarked) | 3.88
COc1cccc(C2=NOC(C(=O)Nc3cccnc3Cl)C2)c1OC (centres unmarked) | 14.2
CCCN(CCC)CCCNC(=O)c1cn(CC)c2ccc(S(=O)(=O)N(C)C3CCCCC3)cc2c1=O | -46.1
O=C(COC(=O)CN1C(=O)c2ccccc2C1=O)Nc1cccc(F)c1 | 5.95
CCN(CC(=O)Nc1c(F)cccc1F)C(=O)c1ccc2ncsc2c1 | 12.3
CCOC(=O)C1(CCOc2ccccc2)CCN(Cc2ccc(OC)cc2)CC1 | -77.4
NC(=O)c1cc(S(=O)(=O)N2CCN(c3cccc(Cl)c3)CC2)cs1 | 18.9
CCOC(=O)N1CCN(C(=O)c2ccc([N+](=O)[O-])cc2Cl)CC1 | 6.8
Cc1ccc(-n2cc(CN3CCC(CO)(Cc4ccccc4)CC3)cn2)cc1 | -22
Cc1occc1C(=O)N1CCN(c2ccc([N+](=O)[O-])cc2)CC1 | -45.8
C#CCOCCOCCOCCNc1nc(N2CCOCC2)nc(N2CCN(C(=O)Cn3cc(CCC[NH+]=C(N)N)nn3)CC2)n1.[Cl-] | 17.5
O=C(Nc1cc(=O)[nH]c2ncnn12)c1ccc(Cl)cc1Cl | -2.66
O=C(CCCN1CCC(n2c(=O)[nH]c3ccccc32)CC1)c1ccc(F)cc1 | -80.8
O=C(CSc1ccccc1)N1CCCC(N2CCN(c3ccc(F)cc3)CC2)C1 (centres unmarked) | -56

Compound | hERG current change (%, negative = inhibition) at 1uM [%]
C=CCn1c(COc2ccc(Cl)cc2)nnc1SCC(=O)c1c(N)n(C)c(=O)n(C)c1=O | 10.5
Cc1ccc2c(Cn3ccnc3)cc(=O)oc2c1C | 15.6
CCOc1ccc(CN2CCCC(C(=O)c3ccccc3OC)C2)cc1 (centres unmarked) | -74.1
Cc1cc(C)n(CC(O)CN(c2ccccc2)S(=O)(=O)c2ccc3ccccc3c2)n1 (centres unmarked) | 6.41
N=c1c(S(=O)(=O)c2ccccc2)cc2c(=O)n3ccccc3nc2n1CCCN1CCOCC1 | -42.5
O=C(c1ccc(F)cc1)C1CCN(C(=O)c2ccc(F)cc2)CC1 | 2.31
Cc1cc(OC(C)C(=O)NCCCn2ccnc2)c2c(C)c(C)c(=O)oc2c1 (centres unmarked) | -51.6
CC(/C=N/NC(=O)c1ccncc1)=C\c1ccco1 | 14.7
Cl.O=C(COc1ccccc1F)NC1CCN(Cc2ccccc2)CC1 | -3.6
CCN(CC)CC(=O)c1c[nH]c2ccc(OC)cc12 | 3.98
O=S(=O)(c1cccc(-c2nnc(SCc3nc4ccccc4s3)o2)c1)N1CCOCC1 | -2.26
CCCCCNC(=O)[C@@H]1CSC2c3ccccc3C(=O)N21 (some centres unmarked) | 14
COc1ccc(C(=O)NC2CCN(Cc3c(F)cccc3Cl)CC2)cc1OC | 10.1
OCCCNc1nc(-c2ccccc2)c2cc(Cl)ccc2n1 | 5.65
Cc1cccc(OCC(=O)Nc2ccc(S(=O)(=O)Nc3ccccn3)cc2)c1 | 17.3
CCCCn1c(=O)c(-c2ccccc2)c(O)c2ccccc21 | 16.3
O=C(c1cc2cc(F)ccc2[nH]1)N(Cc1cccnc1)CC1CCCN(C2CCCCC2)C1 (centres unmarked) | -81
CCN(CC)S(=O)(=O)c1cccc(NC(=O)c2ccc(C#N)cc2)c1 | 3.29
c1ccn2cc(-c3ccc4c(c3)OCCO4)nc2c1 | 4.22
CCn1c(N)[n+](CC(=O)Nc2ccc(SC(F)F)cc2)c2ccccc21.[Cl-] | -63.1
COc1ccccc1CNn1c(-c2cccc(C)c2)nc2ccccc2c1=O | 5.72
CCOc1ccc(CN(C)CC(=O)c2c(N)n(Cc3ccccc3)c(=O)n(CC)c2=O)cc1OC | -82.5
Cc1cccc2cc(C#N)c(NCCNC(=S)NCCCN3CCOCC3)nc12 | 4.84

Compound | hERG current change (%, negative = inhibition) at 1uM [%]
CCCCCCCC(=O)Nc1ccc(C(=O)N/N=C/c2cccc([N+](=O)[O-])c2)cc1 | 12.6
COc1ccc(Cn2c(-c3ccccc3)nc3c(c(=O)c4ccccc4n3C)c2=O)cc1 | -7.94
Cc1ccccc1NC(=O)NCCc1ccc(Cl)cc1 | 8.42
Cc1cc(C)nc(N2CCC(C(=O)NCc3ccccc3F)CC2)n1 | 1.75
COc1nc(Nc2ccc([N+](=O)[O-])cc2)nc(NC2CCCCC2)n1 | 11.2
CCOc1ccccc1OCCOCCN1CC(C)OC(C)C1 (centres unmarked) | 2.22
Cc1nn(-c2ccccc2)c(Cl)c1/C=N/O | 4.67
COc1ccc(CN2CCCC(C(=O)c3ccc(Cl)cc3)C2)c(OC)c1 (centres unmarked) | -53.6
S=C(Nc1ccc2snnc2c1)N1CCN(c2ccccn2)CC1 | 10
CCOC(=O)c1c(NC(=O)C(NCCN(C)C)c2ccccc2)sc2c1CCCC2 (centres unmarked) | -77.2
CCN(CC)CCOc1nnc(-c2ccc(C)cc2)c2ccccc12 | -58.4
CCN(CC)CCN1C(=O)c2ccccc2NC1c1ccc(F)cc1 (centres unmarked) | -30.5
Cn1c(CC(=O)Nc2ccc(Cl)c(Cl)c2)nnc1SCC(=O)NCc1ccccc1 | 9.85
O=C1OC(Nc2ccc(Cl)cn2)c2ccccc21 (centres unmarked) | 2.2
[O-][Cl+3]([O-])([O-])[O-].c1ccc(-c2cc(-c3ccccc3)[n+](-c3ccccc3)c(-c3ccccc3)c2)cc1 | -27.7
COc1ccc(N2CCc3c(C)nc4c(OC)cc(OC)cc4c32)cc1 | -52.7
CCN1CCN(Cc2cc(=O)oc3ccc(C)cc23)CC1 | 11.9
Cc1cc(C)n(CC(=O)c2ccc(Br)cc2)c(=O)c1C#N | -2.8
O=C(NCc1ccc(Cl)cc1Cl)C(=O)N1CCCCC1 | 7
CCC(CC)c1nnc(NC(=O)c2cccc(S(=O)(=O)N3CCc4ccccc43)c2)s1 | 13.3
COc1ccccc1Nc1c2ccccc2nc2ccccc12 | -18.4
Cc1ccc2[nH]c3c(=O)n(CCCN4CCN(C)CC4)cnc3c2c1 | -12.6
Cc1ccc(-c2oc3ncnc(N)c3c2-c2ccc(C)cc2)cc1 | -3.25

Compound | hERG current change (%, negative = inhibition) at 1uM [%]
CN1CCN(c2nc(-c3ccc(Cl)c(Cl)c3)nc3ccccc23)CC1 | 9.87
CC1(C)C(=O)C2(CCCCC2)C(=O)OC1C(=O)c1ccccc1 (centres unmarked) | 6.81
CCC1CCCCN1CC(=O)c1ccc(OC(F)F)cc1 (centres unmarked) | -80.2
CCCN1CCC(=O)N([C@H](CO)Cc2ccccc2)CC1 | 6.98
Br.Nc1nc(-c2ccc(Br)cc2)cs1 | -2.25
COC(=O)C(C)Sc1nnc(SC(C)C(=O)OC)s1 (centres unmarked) | 23
Br.N=c1n(CCN2CCOCC2)c2ccccc2n1Cc1ccccc1Br | -51.7
COC(=O)c1ccc(NC(=S)NC(=O)c2cc(-c3ccccc3)nc3ccccc23)cc1 | 9.36
OCCC1CN(Cc2cccc3nccnc23)CCN1Cc1ccc(F)cc1 (centres unmarked) | -7.96
Cc1cc(C)c(S(=O)(=O)NCC2CCC(C(=O)NCCCN3CCC(C)CC3)CC2)c(C)c1 (centres unmarked) | -52.9
Cc1ccccc1OCC(O)CN1CCCCC1.Cl (centres unmarked) | 16.2
Cc1cccc(CN2C3=NCCCN3c3ccccc32)c1.Cl | -16.9
Cc1ccc(NC(=S)N(CCC(C)C)C(C)c2ccncc2)c(Cl)c1 (centres unmarked) | 10.9
CC(C)C(c1nnnn1Cc1ccccc1)N(CCCO)Cc1cc2cc3c(cc2[nH]c1=O)OCO3 (centres unmarked) | 10.4
CN1/C(=C\C=O)C(C)(C)c2ccccc21 | 3.65
COc1cccc(OCC(O)CN2CCC(Cc3ccccc3)CC2)c1.Cl (centres unmarked) | -55.6
CSc1nc(NCc2ccccc2)c2c3c(sc2n1)CN(C)CC3 | -64.2
Cc1ccc2nc3c(cc(C(=O)NC4CCCCC4)c(=N)n3C3CCCCC3)c(=O)n2c1 | -72.7
CN(C)CCN(C(=O)c1ccc2c(c1)OCCO2)c1nc2ccc(Cl)cc2s1.Cl | 10.8
CCOC(=O)C1(Cc2ccccc2)CCN(Cc2cccc3c2OCO3)CC1 | 1.36

Source: article PMC4336329 (PLoS ONE, 2015)
